# Measurements taken from PubChem BioAssay (NCI).
# Compounds without any hit were thinned out: in the full panel of roughly 83,000, 20% have a hit.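 For each line, cells grew in 96-well plates with the test compound present at a single concentration for 48 hours.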 Values without a mark were called inactive. Activity calls are given as the source filed them. The calls were made as follows: active = growth percent below 10; inactive = the rest.
# What was measured:
# Assay in all cases: NCI-60 one-dose screen, 48 h (100 = growth as untreated, 0 = no growth, -100 = all killed)
# Conditions in all cases: 10 µM unless noted
# [1] = test system: T-47D breast
# [2] = test system: BT-549 breast
# [3] = test system: MDA-MB-435 melanoma
# [4] = test system: SW-620 colon
# [5] = test system: HCT-116 colon
# [6] = test system: HCC-2998 colon
# [7] = test system: KM12 colon
# [8] = test system: MCF7 breast
SMILES,growth [1],growth [2],growth [3],growth [4],growth [5],growth [6],growth [7],growth [8]
Cc1ccc(S(=O)(=O)NCCCNc2nccc(-c3c(-c4cccc(F)c4)nc4occn34)n2)cc1,39.5%,92.1%,43.4%,76.8%,53.6%,117%,77.6%,–
Nc1ccc(NC(=O)c2ccccc2)c2c1C(=O)c1ccccc1C2=O,107%,101%,98.2%,98.3%,101%,–,96%,81.6%
COc1cc(C)cc2oc3oc(=O)c(-c4nc5ccccc5s4)cc3c(=O)c12,91.2%,92.7%,95.3%,83.9%,93.4%,109%,93.1%,–
Nc1ccc(Cl)c([N+](=O)[O-])c1,91.9%,95.1%,95.1%,104%,97.7%,94.4%,96.1%,–
C=C(C)[C@@H]1CC[C@]2(C(=O)OC)CC[C@]3(C)[C@H](CC[C@@H]4[C@@](C)(CCc5nn[nH]n5)[C@H](C(=C)C)CC[C@]43C)[C@@H]12,-5.51% [100 µM] (active),-12.1% [100 µM] (active),-54% [100 µM] (active),-19.6% [100 µM] (active),-21.5% [100 µM] (active),-53.5% [100 µM] (active),-43.7% [100 µM] (active),–
NC1=NC(=O)NC1(c1ccccc1)c1ccccc1,80.3%,131%,104%,99.2%,99.9%,–,103%,99.8%
CCCCN(CC)CC(CC)Nc1cc(OC)cc2cccnc12 (stereo not given),110%,110%,102%,108%,105%,–,107%,98.5%
CC(C)C1=NOC(=O)C1=Cc1cn(-c2ccccc2)nc1-c1cccc([N+](=O)[O-])c1,84.5%,109%,80%,57.8%,34.7%,87.3%,87%,–
CCc1ccc(C2=C/C(=C/c3ccccc3)C(=O)N2CCc2ccc(S(N)(=O)=O)cc2)cc1,97.8%,100%,110%,106%,103%,109%,104%,–
CCn1cc(-c2ccnc(NCCNS(=O)(=O)c3ccc(Br)cc3)c2)c(-c2cccc(OC)c2)n1,16.3%,99.7%,83.7%,81.7%,51.6%,111%,82.8%,–
CC(C)C1=NOC(=O)C1=Cc1cn(-c2ccco2)nc1-c1ccccc1,49%,116%,91.9%,84%,58.2%,101%,85.2%,–
CC(C)C1=NOC(=O)C1=Cc1cn(-c2ccccc2)nc1-c1ccc(Cl)cc1,74.6%,117%,76.4%,61.4%,50.4%,72.5%,91.7%,–
c1cc2ccc3cc2cc1CNCCN1CCNCc2ccc4ccc(cc4c2)CNCCN(CCNC3)CCNCc2ccc3ccc(cc3c2)CNCC1,-6.97% (active),97.3%,-5.25% (active),23.4%,5.35% (active),19.2%,-15.5% (active),–
COc1ccc2nc3cc(Cl)ccc3c(Nc3ccc(O)c(CN4CCCC4)c3)c2c1,35.8%,79.2%,-61.5% (active),-65.7% (active),-45% (active),–,19.2%,43.4%
CCOC(=O)c1nn(C2CCCCO2)c2ccc(NS(=O)(=O)c3ccc(C)cc3)cc12 (stereo not given),80%,91.8%,100%,98.1%,87.8%,107%,104%,–
CCCCCCSc1ncnc2nc[nH]c12,73.1%,82.6%,84.9%,101%,85.1%,93.5%,86%,–
O=C(N/N=C1\c2ccccc2-c2cccc(C(=O)O)c21)c1ccc(O)cc1,104%,83.7%,99.1%,84.3%,99.4%,98.9%,105%,–

SMILES,growth [1],growth [2],growth [3],growth [4],growth [5],growth [6],growth [7],growth [8]
O=S(=O)(NCCCNc1nccc(-c2c(-c3cccc(F)c3)nc3occn23)n1)c1cccc2ccccc12,4.4% (active),45%,15.7%,24.2%,23.4%,2.75% (active),15.7%,–
C[C@H]1[C@H](C)CC[C@]2(COC(=O)CCC(=O)O)CC[C@]3(C)C(=CC[C@@H]4[C@@]5(C)CCCNC(C)(C)[C@@H]5CC[C@]43C)[C@H]12,36.7% [100 µM],64% [100 µM],79.6% [100 µM],87.7% [100 µM],40.5% [100 µM],71.9% [100 µM],78% [100 µM],–
CCCCN(CCCC)CC(O)c1ccc(OCc2ccccc2)c2ccccc12 (stereo not given),87.5%,111%,–,72.6%,53.5%,70%,74.2%,95.7%
O=C1Nc2ccccc2/C1=C/C(=O)c1ccc(N2CCOCC2)cc1,81.1%,97%,96%,51.6%,92.2%,101%,105%,–
Cc1ccc(S(=O)(=O)Nc2ccccc2)cc1N,101%,49.5%,92.6%,99.7%,–,–,107%,91.8%
O=C(O)CSCc1nnc2n(Cc3ccccc3)c(=O)c3c4c(sc3n12)CCCC4,85%,101%,112%,107%,144%,98.1%,109%,–
CCn1cc(-c2ccnc(NCCNS(=O)(=O)c3cccc4ccccc34)c2)c(-c2cccc(O)c2)n1,85.9%,109%,96.1%,118%,87.3%,122%,99.1%,–
O=[N+]([O-])c1cc([N+](=O)[O-])c(C(F)(F)F)cc1NN=C(c1ccc(O)cc1)c1ccc(O)cc1,-6.47% (active),132%,99.1%,106%,-82.4% (active),-55.5% (active),84%,–
COc1ccc(N(c2nc(-c3ccc([N+](=O)[O-])cc3)cs2)C(C)C)cc1,53.4%,97%,89%,88.1%,76.3%,101%,75.7%,–
C1=C[C@H]2O[C@@H]1c1ccc3[nH]ccc3c12,110%,108%,0.425% (active),73.4%,97.9%,86.7%,79.5%,–
CC(C)C1=NOC(=O)C1=Cc1cn(-c2ccccc2)nc1-c1ccccc1,76.2%,114%,73.2%,60.1%,28.9%,91.8%,79.5%,–
C=C(C)[C@@H]1CC[C@]2(C(=O)NCCNCCNCCN)CC[C@]3(C)[C@H](CC[C@@H]4[C@@]5(C)CC[C@H](O)C(C)(C)[C@@H]5CC[C@]43C)[C@@H]12,-32.6% [100 µM] (active),-51.9% [100 µM] (active),-89.2% [100 µM] (active),-86.7% [100 µM] (active),-26.5% [100 µM] (active),-90.4% [100 µM] (active),-52.2% [100 µM] (active),-60.5% [100 µM] (active)
CC(C)C1=NOC(=O)C1=Cc1cn(-c2cccnc2)nc1-c1ccccc1,92.6%,125%,95.1%,88.8%,81.2%,111%,102%,–
Nc1nc(SCc2cccc([N+](=O)[O-])c2)c2[nH]cnc2n1,92.4%,103%,104%,107%,101%,112%,99.8%,–
CCOC(CNC(=O)c1cccc([N+](=O)[O-])c1)OCC,92.1%,60.5%,103%,102%,–,–,112%,87.2%
COc1cc(NN=C(c2ccc(O)cc2)c2ccc(O)cc2)c([N+](=O)[O-])cc1[N+](=O)[O-],-10.1% (active),111%,95.6%,98.9%,1.31% (active),2.63% (active),73.2%,–
